# Assay outcomes (PubChem BioAssay)
# HT1080NT lethal – kills 2HG-producing HT-1080-NT fibrosarcoma cells | HT-1080-NT fibrosarcoma viability, CellTiter-Glo ATP luminescence, 48 h | Potency, µM (top dose mostly 46.1 µM), for inactives: at the top dose activity, negative = less viability, actives largely listed as cytotoxic | 1.6% of 360,000 active;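 further: NT is the 2HG producing partner of a matched IDH1 knockdown line; potency means the concentration at half of the fitted maximal effect; 0% = DMSO-treated cells and -100% = media-only wells without cells; nearly all actives have a fitted effect of over 55% in size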
#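 Luminescent CellTiter-Glo readout after 48 hours of compound exposure at 37 degrees C defined viability of HT-1080-NT cells. Activity was normalized to DMSO wells and cell-free media wells; concentration-response curves were fitted and assigned curve classes.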
# uPA surface inh – blocks generation of uPA at the cell surface; cell surface uPA generation assay, qHTS; Potency, µM (doses to about 38.3 µM), without a hit: top-dose activity change, negative = inhibition, most hits filed as inhibitors; 0.31% of 330,000 active; active means well fitted inhibition curve with a large enough effect; inconclusive means small, poorly fitted or top-dose-only effect; inactive means no such curve, though single readings can be large or run the other way; tested in mouse RAW 264.7 cells; further: potency means the concentration at half of the fitted maximal effect; nearly all actives have a fitted effect of over 55% in size
# IL-1B inflam inh – inhibitors of inflammasome signaling (IL-1 beta secretion) | THP-1 LPS/ATP IL-1B secretion, AlphaLISA, 16 h; active compounds read low | activity change, % at 57.5 µM | 4.7% of 360,000 active | AID 743279; in the data active means activity change below about -50%; inconclusive means mostly about -30% to -49%
#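 THP-1 cells pretreated 1 hr with compounds (up to 57.5 uM final), then stimulated with LPS (250 ng/mL final) plus ATP (1.25 mM final); secreted IL-1B measured by AlphaLISA after 16 hr, decreased signal indicating inhibition.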
# HT1080 IDH1KD tx – kills HT-1080 cells with IDH1 knockdown; HT-1080 IDH1 knockdown viability, ATP luminescence, 48 h; Potency, µM (highest dose often 46.1 µM), for the others: at the top dose activity, negative = toxicity, most hits filed as cytotoxic; 2% of 360,000 active; AID 686971;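 further: potency means the concentration at half of the fitted maximal effect; 0% = DMSO wells and -100% = cell-free medium wells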
#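 Cytotoxicity counter-line: IDH1KD HT-1080, 48 h, CellTiter-Glo. Curves classed by r2, magnitude and activity.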
# DT40 TDP1 no CPT – qHTS for Inhibitors of human tyrosyl-DNA phosphodiesterase 1 (TDP1): qHTS in cells in absence of CPT; DT40 Tdp1-/- hTDP1 cells, no CPT, ATP luminescence, 48 h; Potency, µM (top dose mostly 46.2 µM), inactives show top-dose activity change, negative = growth inhibition, hits mostly inhibitors; 15% of 420,000 active; further: potency means the concentration at half of the fitted maximal effect; nearly all actives have a fitted effect of over 55% in size
#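 Readout: luminescence from CellTiter-Glo after 30 min in the dark at RT. Cells: DT40 Tdp1-/- with stable hTDP1, 400/well. Exposure: compounds alone, ≥48 hr, 37 °C.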
# DT40 TDP1 CPT – growth inhibition of DT40 Tdp1-/-;hTDP1 cells with camptothecin (screen for TDP1 inhibitors). chicken DT40 Tdp1-/-;hTDP1 cells + 20 nM CPT, ATP luminescence, 48 h. Potency, µM (top dose mostly 46.2 µM), for inactives: top-dose activity change, negative = growth inhibition, hits mostly inhibitors. 12% of 420,000 active; further: potency means the concentration at half of the fitted maximal effect; nearly all actives have a fitted effect of over 55% in size
#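 Cell growth measured by CellTiter-Glo luminescence after a minimum 48 h, 37 C compound exposure with 20 nM CPT in Tdp1-knockout DT40 cells stably expressing hTDP1, seeded 400/well; qHTS titration format.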
# * marks the source's active call; other numbers are inactive results; ? = inconclusive; nt = not tested or not shown; ! = repeats disagree; [ ] = dose if it differs, or a comment. A selection: hits, their analogues and other compounds. The true share with any hit is near 19%. Unless noted, the call rests on the fitted dose curve; in most records, active means well fitted curve in the direction sought with a large enough effect; inconclusive means small, poorly fitted or top-dose-only effect, or another doubt; inactive means no such curve, though single readings can be large; an effect the other way counts as inactive or inconclusive. Unless noted, on the % scale 0 is the no-effect control and ±100 the full control effect.
SMILES,HT1080NT lethal,uPA surface inh,IL-1B inflam inh,HT1080 IDH1KD tx,DT40 TDP1 no CPT,DT40 TDP1 CPT
O=[N+]([O-])c1ccc(O)c(N=Cc2sc3ccccc3c2O)c1,-23%,-3%,39,?,12µM*,21µM*
c1cc2c(cc1C1CCCCC1)c1c3n2CCN[C@H]3CCC1,nt,nt,nt,nt,11µM*,11µM*
CCn1nnnc1SCC(=O)N(C1CCCCC1)C1CCCCC1,0%,6%,-2,-1%,11µM*,10µM*
COc1cc(C2C=C(C(=O)O)Nc3ncnn32)ccc1O (configuration not stated),nt,nt,nt,nt,-6%,-20%
CCOC(=O)N1CCC(=C2c3ccc(Cl)cc3CCc3cccnc32)CC1,?,-11%,8,?,13µM*,21µM*
COc1ccc(/C=C/C(=O)N(CC(C)C)CC(C)C)cc1Br,11%,nt,?,5%,16µM*,16µM*
O=C(CC12CC3CC(CC(C3)C1)C2)Nc1nncs1,-28%,-1%,?,?,-8%,-12%
CCOC(=O)c1cc(=O)c2ccc(OCC(=O)Nc3ccc(F)cc3)cc2o1,10%,-1%,0,5%,-17%,-6%
Cn1nc(C(=O)Nc2ccc(Br)cc2)cc1C(=O)Nc1ccc(Br)cc1,18%,7%,22,-2%,-2%,0%
O=C(/C=C/c1ccc2c(c1)OCO2)c1ccc(F)cc1,5%,-26%,-74*,22%,?,?
O=C(CCN1CCN(c2ccc([N+](=O)[O-])cc2)CC1)c1ccc(Cl)cc1,9%,-4%,-24,2%,4.6µM*,3.7µM*
CN(CCc1ccccc1)C(=O)c1cccc(NC(=O)Cc2cccc([N+](=O)[O-])c2)c1,-1%,-9%,?,-7%,?,?
COc1cccc(CNC(=O)c2ccc3c(c2)nc2n3CCCCC2)c1OC,nt,nt,nt,nt,?,-8%
COc1ccc(NC2CCCN(C(=O)c3ccccc3C(F)(F)F)C2)cc1 (configuration not stated),2%,23%,11,10%,?,-20%
COc1cccc(OC)c1OCCCN1CCC(Cc2ccccc2)CC1,-24%,-6%,-65*,?,?,?
COc1ccc(CC(N)c2csc(Nc3cnccn3)n2)cc1 (configuration not stated),-13%,nt,-4,-29%,?,?
Cc1ccccc1OCC(=O)Nc1ccc(C(N)=O)cc1,8%,2%,-5,8%,6%,3%
COCCN1C(=O)COc2ccccc2C1C(=O)Nc1c(C)cccc1C (configuration not stated),20%,nt,35,5%,-17%,0%
Cc1ccc(S(=O)(=O)NCC2CCC(C(=O)NCCCOC(C)C)CC2)cc1 (configuration not stated),nt,nt,nt,nt,-13%,-3%
Cc1ccc(C(=O)c2c3ccc(C(F)(F)F)cc3[n+]([O-])n2CCCN)cc1,2%,-14%,-53*,1%,23µM*,23µM*
COCCCN(C(=O)CSCC(=O)Nc1ccc(C)cc1)c1c(N)n(Cc2ccccc2)c(=O)[nH]c1=O,0%,15%,14,0%,-9%,26%
CCCCn1c(=O)[nH]c(=O)c2c1nc(-c1ccccc1F)n2Cc1ccccc1OC,-4%,nt,8,-7%,?,23µM*
Nc1[nH]n(-c2ccccc2)c(=O)c1N=Nc1ccc2c(c1)OCO2,-20%,?,-10,?,?,-13%
CCOC(=O)C1CCN(C(=O)c2cc(S(=O)(=O)N3CCc4ccccc43)ccc2OC)CC1,3%,-2%,-9,-1%,?,?
Cc1cc(N2CCN(C(=O)Oc3ccc([N+](=O)[O-])cc3)CC2)c2ccccc2n1,?,nt,0,?,18µM*,?
SMILES,HT1080NT lethal,uPA surface inh,IL-1B inflam inh,HT1080 IDH1KD tx,DT40 TDP1 no CPT,DT40 TDP1 CPT
O=C(CCc1nc2ccccc2c(=O)[nH]1)Nc1cc(C(F)(F)F)ccc1N1CCOCC1,-26%,-23%,13,?,?,?
O=C(NS(=O)(=O)c1ccc2ccc(S(=O)(=O)NCCSc3ccccc3)cc2c1)c1cccc2ccccc12,-1%,nt,11,3%,3%,-6%
CCOc1ccc(N=C2Sc3nc4ccc(C)cc4cc3CN2CCOC)cc1,5%,3%,-10,3%,?,?
CC(=O)Nc1ccc(-c2csc(NC(=O)C3CC(=O)N(c4ccc5c(c4)OCCO5)C3)n2)cc1 (configuration not stated),23%,0%,0,-9%,21µM*,18µM*
O=C(Nc1cccnc1)Nc1cc(Cl)cc(Cl)c1,1%,10%,-101*,-8%,23µM*,10µM*
CCOC(=O)C1(Cc2ccccc2)CCN(Cc2nccn2CC)CC1,-12%,-1%,0,-18%,?,?
COCCNC(=S)N1CCC(C(=O)c2ccc(F)cc2)CC1,15%,17%,7,0%,?,-5%
CC(C)[C@H](NC(=O)CCCn1nnc2ccccc2c1=O)C(=O)O,-1%,1%,-73*,10%,0%,-2%
COc1ccc2noc3c2c1C(=O)c1ccccc1-3,-23%,10µM*,?,-27%,18µM*,15µM*
CC(NC(=O)c1ccco1)c1nc(-c2ccc(C(C)(C)C)cc2)no1 (configuration not stated),?,-8%,0,-24%,21µM*,21µM*
C=CCN1C(=O)/C(=C/C=C2/N(CC)c3ccc(S(=O)(=O)N(C)C)cc3N2CC)SC1=S,-4%,-1%,13,-13%,?,?
Cc1ccsc1C(=O)N(Cc1cc2cc3c(cc2nc1N1CCOCC1)CCC3)CC1CCCO1 (configuration not stated),nt,nt,nt,nt,-3%,-10%[9.04 µM]
Cc1ccc([C@H]2N[C@]3(CCCN(Cc4ccc(Br)cc4)C3=O)[C@H]3C(=O)N(Cc4ccccc4)C(=O)[C@@H]23)cc1,-16%,nt,-15,-29%,29µM*,21µM*
